Source: PubChem BioAssay
Hits are enriched below; roughly 3.8% of the tested compounds scored in any of these assays.
ATXN2 expr inh = inhibitors of ATXN2 expression; HEK-293 ATXN2-luciferase reporter, luminescence, 24 h; Potency, µM (titrated, usually from 57 µM), without a hit: top-dose activity change, negative = inhibition, usual class: inhibitors; 0.72% of 360,000 active; note: potency is the fitted concentration of half-maximal effect; % is set by controls: 0 for no effect and ±100 for the full control effect; nearly all actives have a fitted effect of over 55% in size
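qHTS (up to 57 uM final) was run with 24 h compound exposure of reporter cells at 37 °C. Each well was multiplexed: SteadyGlo luminescence measured ATXN2-luciferase expression after a fluorogenic Gly-Phe-AFC viability readout (25 uM final).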
ATXN viability = reduces viability in counter-screen for ATXN expression inhibitors | S2 cells (HEK-293 line with an ATXN2-luciferase reporter) viability, CellTiter-Fluor protease fluorescence, 24 h | Potency, µM (highest dose often 56.7 µM), most hits filed as cytotoxic | 0.49% of 400,000 active | AID 651635; note: potency is the fitted concentration of half-maximal effect; nearly all actives have a fitted effect of over 40% in size
HT1080 IDH1KD tx = kills HT-1080 cells with IDH1 knockdown; HT-1080 IDH1 knockdown viability, ATP luminescence, 48 h; Potency, µM (doses to about 46.1 µM), without a hit: at the highest dose activity, negative = toxicity, usual class: cytotoxic; 2% of 360,000 active; AID 686971;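 note: potency is the fitted concentration of half-maximal effect; 0% = DMSO wells and -100% = cell-free medium wells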
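Luminescent ATP read-out (CellTiter-Glo, 10 min at room temperature) after 48 h compound exposure at 37 °C gave viability of IDH1-knockdown HT-1080 cells. Activity was normalised to DMSO and cell-free wells, then fitted as concentration-response curves.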
TGFb SMAD3 inh = blocks TGF-b signaling; HepG2 CAGA-GFP TGF-b/SMAD3 reporter, GFP fluorescence, 18 h; TGF-beta stimulated, 500 pg/mL final; Potency, µM (doses to about 46.1 µM), for the others: at the highest dose activity, negative = inhibition, usual class: inhibitors; 1.2% of 410,000 active; note: potency is the fitted concentration of half-maximal effect; % is set by controls: 0 for no effect and ±100 for the full control effect; nearly all actives have a fitted effect of over 65% in size
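GFP signal (ex488/em500-530) from TGF-beta-stimulated HEPG2 CAGA-GFP cells, 500 pg/mL final, 18 h at 37 degrees C in DMEM plus 1% FBS, normalized to unstimulated and DMSO-stimulated controls.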
HT1080NT lethal = kills 2HG-producing HT-1080-NT fibrosarcoma cells. HT-1080-NT fibrosarcoma viability, CellTiter-Glo ATP luminescence, 48 h. Potency, µM (series often up to 46.1 µM), inactives show at the top dose activity, negative = less viability, usual class: cytotoxic. 1.6% of 360,000 active;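 note: NT is the 2HG producing partner of a matched IDH1 knockdown line; potency is the fitted concentration of half-maximal effect; 0% = DMSO-treated cells and -100% = media-only wells without cells; nearly all actives have a fitted effect of over 55% in size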
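Compounds were tested in concentration-response format on HT-1080-NT cells for 48 hours at 37 degrees C. Cell viability came from CellTiter-Glo luminescence; curves were classified by r2, response magnitude and activity.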
HepG2 tox-1 = HepG2 cytotoxicity, counter-screen for TGF-b inhibitors. Potency, µM (highest dose often 46.1 µM), without a hit: at the top dose activity change, negative = cytotoxicity, usual class: cytotoxic. HepG2 CAGA-GFP viability, ATP luminescence, 18 h. 0.76% of 410,000 active. AID 588856; note: potency is the fitted concentration of half-maximal effect
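CellTiter-Glo luminescence gave cytotoxicity after 18 hours at 37 degrees C. The cells were HepG2 CAGA-GFP in 1% FBS DMEM, stimulated with 500 pg/mL TGF-beta after compound addition. %Activity was normalised to no-cell wells (complete cell-killing) and DMSO (no toxicity), and curves were fitted and classified.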
TGFb confirm = TGF-b pathway inhibition, cherry-pick retest. shares compounds with TGFb SMAD3 inh. HepG2 CAGA-GFP TGF-b reporter, GFP fluorescence, 18 h; cells stimulated with TGF-beta, 500 pg/mL. Potency, µM (titrated, usually from 46.1 µM), inactives show at the highest dose activity, negative = inhibition, actives largely listed as inhibitors. 63% of 1,600 active; note: potency is the fitted concentration of half-maximal effect; % is set by controls: 0 for no effect and ±100 for the full control effect; nearly all actives have a fitted effect of over 65% in size
HepG2 tox-2 = HepG2 cytotoxicity, TGF-b inhibitor counterscreen; shares compounds with TGFb SMAD3 inh; HepG2 CAGA-GFP viability, ATP luminescence, 18 h; cells stimulated with TGF-beta, 500 pg/mL; Potency, µM (doses to about 46.1 µM), for inactives: at the top dose activity, negative = cytotoxicity, hits mostly inhibitors; 27% of 1,600 active; AID 720535; note: potency is the fitted concentration of half-maximal effect; % is set by controls: 0 for no effect and ±100 for the full control effect; nearly all actives have a fitted effect of over 70% in size
TGFb CCL64 inh = TGF-b inhibition, CCL64 orthogonal assay; 41% of 1,600 active; CCL64 CAGA-GFP reporter, TGF-b stimulated, GFP fluorescence, 18 h; shares compounds with TGFb SMAD3 inh; Potency, µM (titrated, usually from 46.1 µM), for the others: at the highest dose activity, negative = inhibition, usual class: inhibitors; note: potency is the fitted concentration of half-maximal effect; nearly all actives have a fitted effect of over 65% in size
COP TGFb inh = blocks TGF-b signaling in HepG2 COP reporter; shares compounds with TGFb SMAD3 inh; HepG2 COP-GFP TGF-b reporter, GFP fluorescence, 18 h; cells stimulated by added recombinant TGF-beta; Potency, µM (doses to about 46.1 µM), without a hit: at the highest dose activity, negative = inhibition, usual class: inhibitors; 3% of 1,600 active; AID 720537; note: potency is the fitted concentration of half-maximal effect; nearly all actives have a fitted effect of over 70% in size
EBOV S4 ratio = Ebola virus entry blockers, screen 4 ratio channel | shares compounds with ATXN2 expr inh | Ebola pseudovirus entry assay, ratio channel | AC50, µM | 79% of 170 active | AID 1117308; calls by dose curve
EBOV entry S4 bl = Ebola entry inhibition, blue channel, screen 4; shares compounds with ATXN2 expr inh; calls only; 170 tested, under 10 active; Ebola virus entry assay, blue channel fluorescence ratio; Channel: blue; call rule not given here
EBOV S4 green = blocks Ebola virus entry, screen 4 green channel readout; AID 1117316; calls only; 170 tested, under 10 active; Ebola virus entry reporter assay, green fluorescence channel; Channel: green; shares compounds with ATXN2 expr inh; call rule not given here
* hit, by the source's call; i = inactive; ? = inconclusive; · = no result shown; ! = a repeat was not active; [ ] = dose if it differs, or a comment. Unless noted, calls come from the whole dose curve; as a rule, active = well fitted curve in the direction sought with a large enough effect; inconclusive = small, poorly fitted or top-dose-only effect, or another doubt; inactive = no such curve, though single readings can be large; an effect the other way counts as inactive or inconclusive.

SMILES | ATXN2 expr inh | ATXN viability | HT1080 IDH1KD tx | TGFb SMAD3 inh | HT1080NT lethal | HepG2 tox-1 | others
CCN(CC)C(=O)N[C@@H]1C=C2c3cccc4[nH]cc(c34)C[C@@H]2N(C)C1 | 0% | i | · | · | · | ·
O=C(CN1CCCCC1)c1ccccc1 | · | · | · | ? | · | -16%
C[C@H]1CC[C@@]2(NC1)O[C@@H]1C[C@H]3[C@@H]4CC[C@@H]5C[C@@H](O)CC[C@@]5(C)[C@@H]4CC[C@]3(C)[C@@H]1[C@@H]2C | · | i | · | · | · | ·
CC1(C)CC/C(=C/c2ccc(Cl)cc2)C1(O)Cn1cncn1 (stereo not given) | -9%[116 µM] | i | · | · | · | ·
COc1cc([C@@H]2c3cc4c(cc3[C@@H](O)C3COC(=O)C32)OCO4)cc(OC)c1O (stereo not given in full) | -25% | · | · | -17% | · | 10%
CCOP(=O)(OCC)c1nc(-c2ccc(F)cc2)oc1NCc1ccccc1 | -21% | · | -8% | -5% | ? | -7%
CCCCCN1C(=O)c2cc(OC)ccc2[C@@]2(C(=O)OCC)Cc3cc(OC)ccc3[C@@H]12 | ? | · | 13µM* | · | 15µM* | ·
COC1=C[C@@H]2C3=C([C@@H]2C1=O)[C@@H](NC(C)=O)CCc1cc(OC)c(OC)c(OC)c13 | 9% | i | -10% | 2% | 10% | -7%
NCCCC(O)(P(=O)(O)O)P(=O)(O)O | 0% | i | · | · | · | · | EBOV S4 ratio=i;EBOV entry S4 bl=i;EBOV S4 green=i
COC(=O)C1=C(c2ccc(-c3ccccc3)c(F)c2)C[C@@H]2CC[C@H]1N2C(=O)N1CCCC1 | ? | ? | -26% | ? | -19% | -28%
CCCOC(=O)Cc1ccc(OCC(=O)N(CC)CC)c(OC)c1 | 0% | i | · | · | · | ·
COc1cc(CC(C)N)cc2c1OCO2 (stereo not given) | -11%[116 µM] | i | · | · | · | ·
Cc1cc(-c2nc3ncccc3o2)ccc1NC(=O)c1ccccc1Br | 24% | ? | · | 1% | · | 4%
C[C@H]([C@H](O)CCC(C)(C)O)[C@H]1CC[C@@]2(O)C3=CC(=O)[C@@H]4C[C@@H](O)[C@@H](O)C[C@]4(C)[C@@H]3CC[C@]12C | 8% | · | · | · | · | ·
COc1ccc(-c2c(C)c3cc(OC(=O)N4CCOCC4)ccc3oc2=O)cc1 | · | · | · | -4% | · | -26%
CC(=O)Nc1ccc(OC(=O)N2CCN(/[N+]([O-])=N/Oc3ccc([N+](=O)[O-])cc3[N+](=O)[O-])CC2)cc1 | · | · | · | ? | · | -101%
COC(=O)[C@H]1[C@H]2C[C@@H]3c4[nH]c5cc(OC)ccc5c4CCN3C[C@H]2C[C@@H](OC(=O)/C=C/c2cc(OC)c(OC)c(OC)c2)[C@@H]1OC | 5% | ? | ? | 3% | ? | 5%
CCOC(=O)CCCc1cc[c]([Sb](=[O])([OH])[OH])cc1 | · | · | · | ? | · | -8%
O=c1[nH]c2ccccc2n1C1CCNCC1 | 2% | i | · | · | · | ·
COc1ccc(OC)c([C@H](O)[C@H](C)N)c1 | · | i | · | · | · | ·
Cn1cc(/C=C2\C(=O)NC(=O)N(c3ccccc3)C2=O)c2ccccc21 | -19% | i | 3% | 2% | -4% | 1%
CC(=O)O[C@H]1C(=O)[C@@]2(C)C([C@H](OC(=O)c3ccccc3)[C@]3(O)C[C@H](O)C(C)=C1C3(C)C)[C@]1(OC(C)=O)CO[C@@H]1C[C@H]2O (stereo not given in full) | 0% | ? | -28% | 1% | -20% | 2%
COc1cc(CC#N)cc(OC)c1OC | 4% | i | · | · | · | ·
O=S(=O)(c1ccc(Cl)cc1)N1CN2CCN(C2)C1 | 5% | i | 13% | 7% | 23% | -4%
CN1C[C@H](CNC(=O)OCc2ccccc2)C[C@H]2c3cccc4c3c(cn4C)C[C@@H]21 | · | i | · | · | · | ·
SMILES | ATXN2 expr inh | ATXN viability | HT1080 IDH1KD tx | TGFb SMAD3 inh | HT1080NT lethal | HepG2 tox-1 | others
COc1cccc2c1C(=O)c1c(O)c3c(c(O)c1C2=O)C[C@@](O)(C(C)=O)C[C@@H]3O[C@H]1C[C@H](N)[C@H](O)[C@H](C)O1 | 10µM*! | ? | 0.15µM* | ? | 0.073µM* | 11% | EBOV S4 ratio=2.4µM*;EBOV entry S4 bl=i;EBOV S4 green=i
[O-]c1ccccc1-[n+]1c(-c2ccccc2)cc(-c2ccccc2)cc1-c1ccccc1 | ? | ? | ? | ? | · | -19%
C#C[C@]1(O)C=C[C@@H]2[C@@H]3CCC4=CC(=O)CC[C@@H]4[C@H]3CC[C@@]21CC | 9% | · | · | · | · | ·
C[C@@H]1CNC(=O)c2c(C(=O)Nc3cccc(Cl)c3)ncn21 | -12% | ? | -20% | ? | -20% | -8%
Cc1sc2c(c1C)C(c1ccc(Cl)cc1)=N[C@@H](CC(=O)OC(C)(C)C)c1nnc(C)n1-2 | 10% | · | · | · | · | ·
CSCCC(c1nnnn1Cc1ccccc1)N1CCC2(CC1)C(=O)NCN2c1ccccc1 (stereo not given) | -24% | ? | -18% | ? | ? | 8%
O=Cc1cn(Cc2cccc(F)c2)c2ccccc12 | ? | i | -12% | ? | -14% | -45%
CC(C)(C)NCC(O)c1cc(Cl)c(N)c(C(F)(F)F)c1 (stereo not given) | 3% | ? | · | · | · | ·
